# Laboratory results from PubChem BioAssay AID2685 (National Center for Advancing Translational Sciences (NCATS), 2010).
# The campaign covered roughly 320,000 compounds. About 2,100 (0.66%) were called active. Another 53% or so got no clear call; they are omitted. Calls come from the whole dose curve; as a rule, active = well fitted inhibition curve with a large enough effect in the signal ratio, with a control signal flat (not every such curve was filed as active); inconclusive = small, poorly fitted or top-dose-only effect, or effect the other way, or a change in a side signal; inactive = flat fitted curve, though single readings scatter; the % refers to the signal ratio. This excerpt belongs to a sample that is enriched for actives.
# Assay: qHTS Assay for Lipid Storage Modulators in Drosophila S3 Cells;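 for cell number change: cells counted by Cell Tracker Red CMTPX staining in the red channel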
# Conditions: BODIPY lipid droplet fluorescence, 18-24 h, cells fed with added oleic acid; cell number change: measured here: cell count max response; series mostly up to 46.1 µM
# Outline: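 Drosophila S3 cells loaded with oleic acid (400 uM, as added) and compounds at several concentrations; lipid droplets imaged by 488-nm laser-scanning cytometry, 500–530 nm intensity and object ratio to cell channel. Percent activity normalized to 20 uM Triacsin C.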
# Potency is the fitted concentration of half-maximal effect.
Structure (SMILES),Potency,cell number change,outcome
CCOc1ccc(C(=O)OCC(=O)N2CCCC2)cc1OCC,inactive,-21%,
C=CCN(C(=O)c1csnn1)C(C(=O)NC1CCCCC1)c1ccccc1F (stereo not drawn),13 µM (active),2.14%,
COc1ccc(C)cc1NC(=O)C1CCCN(S(=O)(=O)c2cccc3cccnc23)C1 (stereo not drawn),inactive,19.9%,
Cc1ccc(NC(=O)c2ccco2)c(NC(=O)c2ccccc2)c1,inactive,11.5%,
O=C(CN(C(=O)c1csnn1)c1ccc(Cl)cc1)NCc1ccc2c(c1)OCO2,inactive,3.81%,
CC12CN3CC(C)(CN(C1)C3c1ccc(F)cc1)C2 (stereo not drawn),0.731 µM (active),-6.72%,
CN1C/C(=C/c2ccncc2)C(=O)/C(=C/c2ccncc2)C1,inactive,15.3%,
O=C(O)CCC(=O)OCC1CCCO1 (stereo not drawn),23.1 µM (active),-20.4%,
CCOC(=O)C1CCN(S(=O)(=O)c2ccc(-c3ccccn3)s2)CC1,inactive,18.1%,
CC(=O)C1=C(O)C(=O)N(Cc2ccccc2)C1c1ccccc1F (stereo not drawn),18.4 µM (active),-6.03%,
CCOc1cc(/C=C2\COc3ccccc3C2=O)cc(Br)c1OCC(=O)N(C)C,inactive,21.8%,
O=C1CCN(Cc2ccccc2)CCN1CCO,inactive,13.2%,
CN(CCNC(=O)c1cn(C)c2ccc(S(=O)(=O)N3CCCC3)cc2c1=O)CCc1ccccc1,inactive,,
CCN(CC)S(=O)(=O)c1ccc(S(=O)(=O)N(CC(=O)Nc2ccccc2)Cc2ccco2)cc1,inactive,-12.6%,
Cn1c(=O)c(C(=O)NNC(=O)c2ccccc2F)c(O)c2ccccc21,inactive,13%,
Cc1ccccc1C1C(=O)c2ccccc2C1=O,20.6 µM (active),14.4%,
O=C1NCCn2ccc(=O)cc21,inactive,4.17%,
COc1cccc(NC(=O)COc2ccc(C(=O)N3CCN(C)CC3)cc2)c1,inactive,10.4%,
CCCCCCCCOC(=O)CCn1[nH]c(=O)c2ccccc2c1=O,inactive,-16.3%,
O=C(c1ccccc1)N1CCN(CC(O)COc2ccc(Br)cc2)CC1 (stereo not drawn),inactive,,
COc1cc(OC)c(CN2CCCN(C)CC2)cc1Br,inactive,15.5%,
COCCCNC(=O)c1c(-c2ccccc2)noc1C,inactive,19.6%,
CCOc1ccc(C(=O)CCC(=O)N(CC)CC(=O)NCc2cccs2)cc1,inactive,12.9%,
O=C(Nc1ccc(Cl)cc1)Nc1ccon1,inactive,28.2%,

Structure (SMILES),Potency,cell number change,outcome
COC(=O)C(C)Sc1nnc(SC(C)C(=O)OC)s1 (stereo not drawn),inactive,26.4%,
CC1=CC(C)C2C(=O)N(CCC[N+](C)(C)C)C(=O)C2C1 (stereo not drawn),inactive,2.72%,
C/C(=N\NC(=O)c1nnn(-c2nonc2N)c1CSc1ccccc1)c1ccco1,inactive,,
Nc1ncc(Br)cc1S(=O)(=O)NC1CCCCC1,inactive,6.11%,
CCOC1=C/C(=C/c2c(N)n3nc(CC(=O)N4CCCC4)sc3nc2=O)C=CC1=O,inactive,-5.2%,
CCCn1c(NC(=O)c2ccc(C)cc2)nc2ccccc21,inactive,,
COc1ccc(C)cc1N(CC(N)=O)S(=O)(=O)c1ccc(C)cc1,inactive,-13.9%,
COc1ccc(Oc2coc3c(CN4CCOCC4)c(O)ccc3c2=O)cc1,inactive,10.6%,
CCOc1ccccc1NC(=O)C1CCCN(S(=O)(=O)c2ccc(-n3cnnn3)cc2)C1 (stereo not drawn),inactive,20.5%,
Cc1ccc(-c2nnc(N3CCCCC3)c3ccccc23)cc1,inactive,-9.5%,
CN1CCN(NC(=O)c2cc(-c3ccccn3)nc3ccccc23)CC1,inactive,28.4%,
Cn1c(C(=O)O)cc2c(=O)n3ccccc3nc21,inactive,3.26%,
CCCCN1/C(=C/c2cccc[n+]2C)Sc2cc(NC(C)=O)ccc21,1.3 µM (active),11.1%,
O=C(N/N=C/c1ccccc1)c1ccc(NC(=O)c2ccc(F)cc2)cc1,inactive,8.73%,
CCOC(=O)C(CCCOc1cccc(OC)c1)C(=O)OCC,inactive,-10.4%,
Cc1ccc(C(=O)NNC(=O)c2ccc(S(=O)(=O)N3CCOCC3)cc2)cc1,inactive,13.5%,
CCOc1c([N+](=O)[O-])cc2c(C)c(C(=O)N3CCN(C)CC3)oc2c1OCC,inactive,-1.04%,
COC(CNC(=O)c1ccc(N2CCc3ccccc32)c([N+](=O)[O-])c1)OC,20.6 µM (active),-26.9%,
Cc1ccnc2nc(C(=O)Nc3nc(-c4ccccn4)cs3)nn12,1.64 µM (active),-16%,
Cc1ccc(C(=O)OCC(=O)N2CCOCC2)cc1,inactive,-0.794%,
CCOc1cccc(/C(O)=C2/C(=O)C(=O)N(CCOC)C2c2ccco2)c1 (stereo not drawn),inactive,3.12%,
CC(C)(C)C(=O)c1sc2nc(-c3cccs3)cc(C(F)(F)F)c2c1N,inactive,-8.91%,
Cc1ncsc1C(=O)Nc1cccc(C(F)(F)F)c1,inactive,22.3%,
NC(=O)CSc1nccn1Cc1ccccc1,inactive,-3.05%,

Structure (SMILES),Potency,cell number change,outcome
COC(=O)[C@@H](NC(=O)Nc1ccc(OC)cc1)C(C)C,inactive,-11.6%,
O=C(NCC1COc2ccccc2O1)c1cccc(S(=O)(=O)N2CCCCC2)c1 (stereo not drawn),2.06 µM (active),-15.1%,
COc1ccccc1CNC(=O)Cn1cccc1C(=O)c1ccccc1C,inactive,-15.2%,
CC1OC2(OC1C)C(=O)Nc1ccccc12 (stereo not drawn),inactive,,
C=CCOc1ccccc1CN(C(=O)CCl)c1ccc2c(c1)OCO2,9.2 µM (active),10.9%,
O=C(NCCCN1CCOCC1)c1ccc2ccccc2c1,,,inactive [at 0.0737 µM]
CCC1C(=O)N=C(SCC(=O)Nc2ccccc2)NC1=O (stereo not drawn),inactive,7.84%,
COCCNCC(=O)C12CC3CC(CC(C3)C1)C2,16.4 µM (active),-15%,
CCOC(=O)C1(CC2CC2)CCN(C(=O)c2ocnc2C)CC1,inactive,-6.88%,
O=C1[C@@H]2Cc3c([nH]c4ccccc34)C(c3ccc([N+](=O)[O-])cc3)N2C(=O)CN1C1CC1 (stereo partly drawn),inactive,5.54%,
Nc1nonc1-n1nnc(C(=O)N/N=C/c2ccoc2)c1-c1ccccc1,inactive,11.3%,
COc1cc2[nH]c(=O)n(Cc3ccc(C(=O)NC4CCCC4)cc3)c(=O)c2cc1OC,inactive,,
O=C(NCC(c1ccco1)N1CCOCC1)c1ccc(F)c(F)c1 (stereo not drawn),inactive,3.3%,
CC(C)N(Cc1nc(-c2ccccc2)no1)C(=O)C(C)(C)C,inactive,,
COc1cccc(C2/C(=C(\O)c3c(C)nc4c(C)cccn34)C(=O)C(=O)N2CCCN(C)C)c1 (stereo not drawn),inactive,-2.27%,
CCN1C(=O)[C@@H]2[C@@H](c3ccc(-c4ccc(OC)cc4)c(OC)c3)N3CCCC[C@@]3(C(=O)OC)[C@@H]2C1=O,9.2 µM (active),24.8%,
O=C1CC(N2CCN(C/C=C/c3ccccc3)CC2)C(=O)N1CCc1ccccc1 (stereo not drawn),3.26 µM (active),-18.6%,
CCOC(=O)N1CCN(C(=O)CCCCCn2c(=S)[nH]c3ccsc3c2=O)CC1,inactive,6.09%,
CCOC(=O)C(C)(C)N(Cc1ccc(C)cc1)S(=O)(=O)c1ccc(Cl)c([N+](=O)[O-])c1,inactive,-25.3%,
COc1ccc(CCN(C)C(=O)C(CCSC)NC(=O)c2ccco2)cc1OC (stereo not drawn),2.31 µM (active),-10.8%,
Cc1ccc(OCCn2cc(Br)c(=O)[nH]c2=O)cc1,inactive,-2.4%,
COC(=O)c1cc(NC(=O)CN2CCN(C(C)=O)CC2)cc(C(=O)OC)c1,inactive,15.4%,
CCC(CC)NC(=O)COC(=O)c1ccc2c(c1)C(=O)N(Cc1ccco1)C2=O,inactive,-0.427%,
COCCn1c(SCC(=O)NC(C)c2ccc(F)cc2)nc2ccccc21 (stereo not drawn),inactive,25.2%,

Structure (SMILES),Potency,cell number change,outcome
CCOc1ccc(N(CC(=O)NC(C(C)C)C(C)C)S(=O)(=O)c2ccc(OC)c(OC)c2)cc1,inactive,14%,
CN1CCN(C(=O)c2ccc(Oc3ccc([N+](=O)[O-])cc3)cc2)CC1,inactive,,
Cc1ccc(NC(=O)c2sc3nc(N4CCOCC4)c4c(c3c2N)CC(C)(C)OC4)cc1,inactive,,
O=C(COc1ccc2c(c1)oc(=O)c1ccccc12)NCCCN1CCOCC1,inactive,13.8%,
COc1cc(/C=C/C(=O)NC2CCCCC2)cc(OC)c1OC,inactive,1.65%,
CCN(CC)S(=O)(=O)c1ccc2oc(C(=O)NC3CC3)c(C)c2c1,inactive,-10.9%,
CC(C)(C)C1CCc2c(sc(NC(=O)CSc3nnc(-c4ccccc4)o3)c2C#N)C1 (stereo not drawn),4.11 µM (active),-0.658%,
O=C(COC(=O)c1ccccn1)Nc1cccc(Cl)c1,inactive,-4.94%,
Cc1c(CCOC(=O)C23CC4(C)CC(C)(CC(C)(C4)C2)C3)sc[n+]1CC(=O)c1ccccc1,18.4 µM (active),-53.8%,
O=C1c2cc3ccccc3c(-c3ccccc3)c2C(=O)N1c1ccccn1,23.1 µM (active),-7.79%,
CCCCn1c(SCC(=O)N(C)C)nnc1-c1ccncc1,inactive,9.01%,
COC(=O)CCCCCCCCCC[N+]1(C)CCCCC1,inactive,12.8%,
O=C(CCN1C(=O)C2C3C=CC(C3)C2C1=O)NC1CCCCC1 (stereo not drawn),inactive,,
CCOCCCNC(=O)C1CCCN(S(=O)(=O)c2cccc3nsnc23)C1 (stereo not drawn),inactive,-2.02%,
CC(=O)C(Cc1ccccc1)NC(=O)COC(=O)CCN1C(=O)C2CC=CCC2C1=O (stereo not drawn),inactive,7.02%,
Cc1ccc(S(=O)(=O)NC2=NCCCCC2)cc1,inactive,-2.65%,
CC(OC(=O)Cc1ccc(Br)cc1)C(=O)NC1CCCCC1C (stereo not drawn),inactive,5.28%,
Cc1cccc(NC(=O)CSc2nnc(CNC(=O)c3ccco3)o2)c1,inactive,-11.3%,
O=C(CCNS(=O)(=O)c1ccccc1F)N1CCN(C(c2ccccc2)c2ccccc2)CC1,23.1 µM (active),,
O=[N+]([O-])c1ccc(N2CCN(S(=O)(=O)Cc3ccccc3)CC2)cc1N1CCOCC1,inactive,,
Cc1ccc(OCC(=O)n2cnnc2N)c(C)c1,inactive,-14.9%,
